Data as given in PubChem BioAssay AID1650 (Southern Research Specialized Biocontainment Screening …, 2009).
Results with a measured potency or affinity are listed apart. The source made the active and inactive calls. The rule behind the calls is not given here.

assay: host cell cytotoxicity of antiviral hits, dose response, cytotoxicity control for West Nile virus antiviral project, secondary assay (AID 1650); settings: Mammalian host cell viability, cytotoxicity counter-screen; series mostly up to 10 µM; viability: at the top concentration

SMILES	viability
Cc1ccc(Sc2nnc(Cc3ccccc3)c3ccccc23)cc1	81.4% (inactive)
CC(CN1CCCC1)C(=O)NN (stereo not given)	90.7% [at 20 µM] (inactive)
CCC(C)c1ccccc1NC(=O)COC(=O)c1ccc2[nH]c3c(c2c1)CCCC3 (stereo not given)	72% (inactive)
Cc1cc(N2CCCC2)nc2ccc(NC(=S)NCCCN3CCC(C)CC3)cc12	79.8% [at 20 µM] (inactive)
Cn1c(N)c(C(=O)CSc2nc3ccccc3c(=O)n2CCCN2CCOCC2)c(=O)n(C)c1=O	87.8% (inactive)
O=C(CCN1C(=O)/C(=C/c2ccccc2Cl)SC1=S)NCCc1ccc(O)cc1	83.2% (inactive)
Cc1ccc2nc(N(CCCN(C)C)C(=O)c3cc(-c4cccs4)nc4ccccc34)sc2c1	81.7% (inactive)
O=C(/C=C/c1ccc2c(c1)OCO2)Nc1ccc(Cl)cn1	95.4% [at 20 µM] (inactive)
CCOC(=O)C(=CNc1ccc2c(c1)nnn2-c1ccc(Cl)cc1)C(=O)OCC	70.6% (inactive)
Cc1cc2nc(Sc3c([N+](=O)[O-])nc(C)n3Cc3ccccc3)[nH]c2cc1C	82.3% [at 20 µM] (inactive)
C/C(N)=C(/C#N)C(=O)COC(=O)c1cc(-c2cccc(Br)c2)nc2ccccc12	75.5% (inactive)
CCCCN(CC)CCCNC(=S)Nc1ccc2nc(N3CCN(CC)CC3)cc(C)c2c1	80% (inactive)
O=C(CNC(=S)N(Cc1ccccc1F)C1CCCCC1)NCC1CCCO1 (stereo not given)	82.8% (inactive)
CCOc1cc(/C=N/N=C(\N)c2nonc2N)cc(Br)c1OCc1cccc2ccccc12	70.8% [at 20 µM] (inactive)
CCN(CC)S(=O)(=O)c1ccc(OC)c(NC(=O)c2cccc([N+](=O)[O-])c2C)c1	83% [at 20 µM] (inactive)
CN1CCN(NC(=O)c2cc(-c3ccc(Cl)s3)nc3ccccc23)CC1	74% [at 20 µM] (inactive)
CCN(CC)CCn1c(=N)n(CC(=O)c2ccc(Br)s2)c2ccccc21	77.2% [at 20 µM] (inactive)
CCOc1ccc(/C=C/c2nc(C#N)c(NCCCN(C)C)o2)cc1	83.3% (inactive)
Cc1oc(-c2ccccc2Cl)[n+]([O-])c1C	90.3% [at 20 µM] (inactive)
CCOC(=O)c1[nH]c2ccccc2c1NC(=O)CC(C)(C)C	83.8% (inactive)
O=C(Nc1ccc(Nc2ccccc2)cc1)C(Cl)Cl	78.6% (inactive)
O=C(Nc1cccc(-c2cccc(Cl)c2)c1)C1CCN(CC2CCOC2)CC1 (stereo not given)	77.2% (inactive)
C/C(=N\OC(=O)c1ccc(F)cc1)c1nccs1	92.5% [at 20 µM] (inactive)
CC(C)c1ccc(/C=C/C(=O)Nc2ccc(CN3CCOCC3)cc2)cc1	78.1% [at 20 µM] (inactive)
Cc1ccc2[nH]c(=O)c(CN(CCCN3CCOCC3)C(=O)Nc3ccc(Cl)cc3)cc2c1	77.5% [at 20 µM] (inactive)
